A selection: hits, their analogues and other compounds. The true share with any hit is near 7.3%.
NPC1 prom act: activates the NPC1 promoter; Huh7 NPC1 promoter luciferase reporter, 24 h; Potency, µM (top dose mostly 9.22 µM), without a hit: at the highest dose activation, hits mostly activators; 320,000 tested, 2.4% active; AID 485313; further: % of control where 0% means no effect; nearly all actives have a fitted effect of over 60% in size
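Luminescence read-out of NPC1 promoter-driven luciferase in stably transfected Huh7 cells; compounds delivered in DMSO and left 24 h at 37C, 5% CO2, qHTS titration format.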
FLuc counter: counter-screen for miR-21 project: firefly luciferase inhibitors or activators. P08659. purified FLuc, Km substrates, luminescence inhibition. AID 588342. 360,000 tested, 6.9% active. Potency, µM (series often up to 57.5 µM), for the others: at the highest dose activity change, negative = inhibition, usual class: inhibitors;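 further: plate controls were vehicle for no effect and reference inhibitor for full effect; nearly all actives have a fitted effect of over 55% in size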
Target sequence (P08659 whole entry, looked up): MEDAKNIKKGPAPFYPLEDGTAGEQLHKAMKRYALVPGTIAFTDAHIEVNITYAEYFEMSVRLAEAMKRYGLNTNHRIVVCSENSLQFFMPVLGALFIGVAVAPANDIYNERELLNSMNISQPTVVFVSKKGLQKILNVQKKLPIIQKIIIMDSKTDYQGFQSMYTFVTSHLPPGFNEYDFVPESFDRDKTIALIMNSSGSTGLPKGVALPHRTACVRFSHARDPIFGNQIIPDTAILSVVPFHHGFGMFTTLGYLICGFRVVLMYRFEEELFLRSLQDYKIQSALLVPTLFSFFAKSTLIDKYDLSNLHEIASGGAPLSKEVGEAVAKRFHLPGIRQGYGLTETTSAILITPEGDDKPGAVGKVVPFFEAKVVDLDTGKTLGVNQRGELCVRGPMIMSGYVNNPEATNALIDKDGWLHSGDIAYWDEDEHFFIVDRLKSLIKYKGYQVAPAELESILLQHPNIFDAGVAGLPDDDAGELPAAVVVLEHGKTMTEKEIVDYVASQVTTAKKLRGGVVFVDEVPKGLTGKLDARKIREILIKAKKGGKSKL
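Purified P. pyralis luciferase, 10 nM final, with Km-level 10 uM D-luciferin and 10 uM ATP in 50 mM Tris acetate pH 7.5, 10 mM Mg acetate, 0.01% Tween-20, 0.05% BSA; 6-point qHTS titration about 60 µM downward; luminescence read.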
ELG1 genotox: genotoxicity induction in ELG1-luciferase HEK293T cells; HEK293T ELG1-luciferase reporter, luminescence, 16 h; Potency, µM (doses to about 46 µM), for inactives: at the highest dose activity change, positive = activation, hits mostly activators; 330,000 tested, 1.3% active; further: % of control where 0% means no effect; nearly all actives have a fitted effect of over 60% in size
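Screening used a luciferase reporter fused to human ELG1 in HEK293T cells. Luminescence was read on a CCD plate imager after 16 hr exposure and 30 min ONE-Glo incubation.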
SMN2 splice enh: increases expression of the SMN2 splice variant | HEK293 SMN2-luciferase splicing reporter, luminescence, 30-36 h | 210,000 tested, 2.8% active | Potency, µM (series often up to 46.1 µM), without a hit: at the highest dose activity change, positive = activation, usual class: activators; further: % of control where 0% means no effect; nearly all actives have a fitted effect of over 55% in size
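HEK293 cells carry an SMN2 […]–luciferase reporter in which exon 7 inclusion puts luciferase in frame. Cells were plated 10-12 h before compound addition, then incubated 30-36 h at 37C. ONE-Glo luminescence was read; sodium butyrate at 4.5 mM final served as control.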
p53 reactivation: restores transcriptional activity of mutant p53 | H1299 p53-A138V BP100-luciferase reporter, luminescence, 24 h | Potency, µM (series often up to 92.2 µM), without a hit: top-dose activity change, positive = activation, actives largely listed as activators | 320,000 tested, 0.063% active; further: % of control where 0% means no effect; nearly all actives have a fitted effect of over 45% in size
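H1299 (p53-null), stable ts p53-A138V + BP100-Luc; 1000 cells/well, Opti-MEM/10% FBS; cpd 4 pt, 1:5; 24 h, 37 deg C, 5% CO2; detection reagent 10 min RT; luminescence.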
Rab9 promoter act: activates the Rab9 promoter. Potency, µM (titrated, usually from 9.22 µM), for the others: at the highest dose activation, negative = inhibition, usual class: activators. AID 485297. 320,000 tested, 2.8% active. Huh7 Rab9 promoter-luciferase reporter, luminescence, 24 h; further: % of control where 0% means no effect; nearly all actives have a fitted effect of over 60% in size
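Cells were plated at 1500 per well in reduced-serum medium with 10% FBS and left 2 h. Compound in DMSO was then added for 24 h at 37 °C. Reporter signal was read by luminescence after 10 min with luciferase detection reagent.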
Starred values were filed as active, the others as inactive. The call rests on the fitted dose curve; in most records, active means well fitted curve in the direction sought with a large enough effect; inconclusive means small, poorly fitted or top-dose-only effect, or another doubt; inactive means no such curve, though single readings can be large; an effect the other way counts as inactive or inconclusive. Potency means the concentration at half of the fitted maximal effect.

Cc1ccc(NC(=O)c2nc(S(C)(=O)=O)ncc2N(Cc2ccccc2)Cc2ccco2)c(C)c1 was read as FLuc counter 4%.
CC(C)(C)c1ccc(NC(=O)COC(=O)C2CCCC2)cc1 was read as NPC1 prom act -1%, FLuc counter 11µM*, ELG1 genotox -1%, p53 reactivation inconclusive and Rab9 promoter act 2%.
CCOC(=O)c1c(NC(C)=O)c2c3c(sc2n1Cc1nc(-c2ccccc2OCC)oc1C)CCCC3 was read as FLuc counter -1% and SMN2 splice enh 2%.
Screening Cc1cccc(-n2ncc3c(NC4CCCC4)ncnc32)c1 returned FLuc counter 3µM*.
COc1ccc(/C=N/NC(=S)SC)cc1OC was read as NPC1 prom act -3%, FLuc counter 11µM*, ELG1 genotox 3%, SMN2 splice enh -3%, p53 reactivation 1% and Rab9 promoter act -3%.
For COc1cc(/C=C2\C(=O)NN(c3ccccc3)C2=O)cc([N+](=O)[O-])c1O the results were NPC1 prom act -4%, FLuc counter inconclusive, ELG1 genotox 7%, SMN2 splice enh 3%, p53 reactivation 0% and Rab9 promoter act 9%.
Screening COc1ccc(/C=N/NC(=S)Nc2ccccc2)cc1 returned NPC1 prom act inconclusive, FLuc counter 11µM*, ELG1 genotox inconclusive, SMN2 splice enh 10µM*, p53 reactivation 10% and Rab9 promoter act 4µM*.
`Cc1ccc(C(=O)NC(=S)Nc2cc(-c3nc4ccccc4s3)ccc2C)cc1` gave NPC1 prom act -3%, FLuc counter 9.5µM*, ELG1 genotox inconclusive, SMN2 splice enh 8%, p53 reactivation 21% and Rab9 promoter act 29%.
Screening C#CCNC(=O)/C=C/c1ccc(OC)cc1 returned NPC1 prom act 28%, FLuc counter 21µM*, ELG1 genotox inconclusive, SMN2 splice enh 14µM*, p53 reactivation inconclusive and Rab9 promoter act inconclusive.
Cc1cccc(-c2cc(NC(=O)C(C)(C)C)n(-c3ccccc3)n2)c1 was read as FLuc counter 21µM*.
Screening Cc1nnc(N2CCN(c3ccccc3F)CC2)c2c1nnn2Cc1ccccc1Cl returned FLuc counter 0% and SMN2 splice enh 7%.
For CS(=O)(=O)c1ccc2nc(NC(=O)Cc3ccccc3)sc2c1 the results were NPC1 prom act -1%, FLuc counter -6%, ELG1 genotox 3%, p53 reactivation 6% and Rab9 promoter act 14%.
`Cc1ccc(C(=O)NCCCc2ccccc2)c(Cl)c1` gave NPC1 prom act 2.5µM*, FLuc counter 8.5µM*, ELG1 genotox inconclusive and Rab9 promoter act 2.2µM*.
Cc1cc(=O)n(CC(=O)Nc2ccc([N+](=O)[O-])cc2)c(-n2nc(C)cc2C)n1 was read as FLuc counter 7%.
CCOC(=O)c1c(C)[nH]c(C(=O)CSc2nc3ccccc3o2)c1C was read as NPC1 prom act -5%, FLuc counter 9%, ELG1 genotox 5%, SMN2 splice enh 0.32µM*, p53 reactivation 23% and Rab9 promoter act -2%.
For Cc1cccc(OCc2cc(-c3ccccc3)no2)c1C the results were NPC1 prom act inconclusive, FLuc counter 12µM*, ELG1 genotox inconclusive, p53 reactivation 16% and Rab9 promoter act inconclusive.
Nc1nc2ccccc2n1C(=O)c1ccco1 was read as NPC1 prom act inconclusive, FLuc counter 11µM*, ELG1 genotox inconclusive, SMN2 splice enh 13µM*, p53 reactivation inconclusive and Rab9 promoter act 2.5µM*.
